Assay results published in PubChem BioAssay AID434994 (NMMLSC, 2010).
This is one part of the list.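 Rule for the calls: active = superoxide signal below 65% of the plate average of sample wells; inactive = the rest.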

Assay: retest of yeast aging ROS inhibitors – cherry picked compounds, confirmation (AID 434994);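 note: cells aged with compound for 7 days at 30 degrees C before staining; 100% equals mean DHE fluorescence of all compound wells on the plate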
Details: S. cerevisiae aging, superoxide DHE fluorescence; at 10 µM; hits give low values

Superoxide response (% of plate), inactive:
O=C(CSCc1ccccc1)Nc1ccccc1 107%
Cc1ccc(C23CC4CC(CC(C(=O)NCC(=O)O)(C4)C2)C3)cc1 106%
NC(=S)Nc1c(Cl)cccc1Cl 109%
CN1CCN(c2cc3c(cc2F)c(=O)c(C(=O)O)cn3CCF)CC1 116%
CCN(CC)C(=O)CSc1nnc(-c2cccc(OC)c2)o1 113%
Cc1cc(C(F)F)n2nc(C(=O)Nc3ccc(S(=O)(=O)NC45CC6CC(CC(C6)C4)C5)cc3)nc2n1 111%
CC(=O)c1ccc2c(c1)c1ccccc1n2CC(C)C 107%
COc1cc(NC(=O)CSc2ccc(-c3cccnc3)nn2)cc(OC)c1 123%
O=[N+]([O-])c1ccc2c(c1)Nc1nc3ccccc3nc1N2 82.5%
O=C(CSc1ccc(-c2ccc(-n3cccn3)cc2)nn1)Nc1ccc([N+](=O)[O-])cc1 95.7%
CNC(=O)c1cccc2nc3ccccc3nc12 79.8%
COc1cc(-c2nnn(CC(=O)NCc3ccccc3)n2)cc(OC)c1OC 100%
COc1ccc(C)cc1S(=O)(=O)Nc1cccc(Cl)c1Cl 96.3%
CSc1sc(C(=O)NNC(=O)c2ccc(Cl)cc2)c2c1C=CCC2 104%
Cn1c(Nc2ccccc2)cc(=O)n(C)c1=O 100%
CCn1c2ccccc2c2cc(CC(N)=O)ccc21 111%
O=C(Nc1ccc(Br)cn1)c1ccc([N+](=O)[O-])cc1Cl 96.2%
COc1ccc(CCNC(=O)c2ccccc2-c2ccccc2C(=O)O)cc1OC 108%
O=C(CN1CCN(c2ccccn2)CC1)Nc1ccc(Br)cc1 111%
O=C(Nc1cccc(Cl)c1Cl)c1ccccc1NC(=O)C1CC=CCC1C(=O)O (configuration not stated) 101%
Cc1ccc(-c2nc(CS(=O)CC(=O)N3CCN(c4ncccn4)CC3)c(C)o2)cc1 (configuration not stated) 92.5%
Cc1ccc2cccc(S(=O)(=O)N3CCN(c4ccccc4F)CC3)c2n1 119%
